Test results from PubChem BioAssay (Tox21).
Inconclusive results are not listed. Active and inactive are the calls of the source. Unless noted, the call rests on the fitted dose curve.

What was measured:
[1] = biological target: Nuclear receptor subfamily 1 group I member 3 (Homo sapiens) (UniProt Q14994); experiment: qHTS assay to identify small molecule agonists of the constitutive androstane receptor (CAR) signaling pathway (AID 1224839; active means well fitted curve in the direction sought with a large enough effect in the repeat runs; an effect the other way counts as inactive or inconclusive;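 further: HepG2 cells stably carrying human CAR and a CYP2B6 luciferase reporter; series mostly up to about 92 µM; nearly all actives have a fitted effect of over 15% in size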)
Procedure, shortened: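 Compounds tested at 15 concentrations on HepG2 cells stably harbouring hCAR and CYP2B6-2.2kb reporter constructs, co-treated with PK11195 (0.75 uM final), 24 h at 37 C; luminescent reporter signal quantified.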

[2] = qHTS assay to identify small molecule antagonists of the estrogen related receptor signaling pathway with the pleiotropic PPARgamma coactivator (PGC) from Tox21 10K library - cell viability counter screen (AID 1224840; active means well fitted cell-killing curve with a large enough effect in the repeat runs, not every such curve was filed as active; further: nearly all actives have a fitted effect of over 40% in size)
Procedure, shortened: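 Compounds in DMSO, alongside positive and negative controls, were pinned onto PGC/ERR cells (2,000 per well). Exposure lasted 17.5 hours at 37 C, followed by a 30-minute CellTiter-Fluor incubation and fluorescence reading.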

[3] = biological target: Thyrotropin receptor (Homo sapiens) (UniProt P16473); experiment: qHTS assay to identify small molecule agonists of the thyroid stimulating hormone receptor (TSHR) signaling pathway (AID 1224843); further: nearly all actives have a fitted effect of over 45% in size
Procedure, shortened: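 HEK293 cells stably bearing the thyrotropin receptor were plated at 800 cells/well and challenged with compound (30 min, RT). Accumulated cAMP was quantified via cAMP-d2 competing for cryptate-tagged antibody.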

[4] = qHTS assay to identify small molecule agonists of the hypoxia (HIF-1) signaling pathway - cell viability counter screen (AID 1224844); further: nearly all actives have a fitted effect of over 50% in size
Procedure, shortened: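 Luminescent ATP content (CellTiter-Glo, 30 min, room temperature) served as the viability measure in HRE-bla ME-180 cells exposed to compounds for 17 hrs in low-serum medium (0.5% dialyzed FBS).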

[5] = qHTS assay to identify small molecule agonists of H2AX (AID 1224845; active means well fitted activation curve with a large enough effect in the signal ratio in the repeat runs, not every such curve was filed as active; the % refers to the signal ratio)
Procedure, shortened: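 Phospho-H2AX Ser139 measured by HTRF (ex 320 nm; em 665 and 620 nm) after 24 hr antibody incubation. Compounds, 15 concentrations, 0.76% DMSO, were applied to CHO-K1 cells for 3hr at 37C before lysis.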

[6] = qHTS assay to identify small molecule agonists of the hypoxia (HIF-1) signaling pathway (AID 1224846; active means well fitted activation curve with a large enough effect in the signal ratio in the repeat runs, not every such curve was filed as active; the % refers to the signal ratio)
Procedure, shortened: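 Measured by blue/green FRET after loading CCF4-AM: beta-lactamase expressed from a hypoxia response element in ME-180 cells. Test agents were delivered in DMSO and left 17 hrs; cells had been plated 5 hrs earlier in low-serum (0.5% dialyzed FBS) medium.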

[7] = qHTS assay to identify small molecule agonists of H2AX - cell viability counter screen (AID 1224847); further: top concentration of the series differs between compounds; nearly all actives have a fitted effect of over 30% in size
Procedure, shortened: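 Compounds tested at 15 concentrations were incubated 3 hr at 37C with wild-type CHO-K1 cells; cellular ATP-based luminescence (CellTiter-Glo) indicated viability.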

[8] = qHTS assay to identify small molecule antagonists of the estrogen related receptor signaling pathway with the pleiotropic PPARgamma coactivator (PGC) from Tox21 10K library (AID 1224841; call rule not given here; further: series mostly up to about 92 µM; actives are mostly falling curves and most rising ones were filed inactive; nearly all actives have a fitted effect of over 50% in size)
Procedure, shortened: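 Compound exposure ran 18 hours at 37 C in PGC/ERR cells (2,000/well) that had first rested 6 hours in a 37 C/5% CO2 incubator. Luciferase activity was then detected with One-Glo after a 30-minute room-temperature step.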

[9] = qHTS assay to identify small molecule agonists of the estrogen related receptor signaling pathway with the pleiotropic PPARgamma coactivator (PGC) from Tox21 10K library (AID 1224842; active means well fitted curve in the direction sought with a large enough effect in the repeat runs; an effect the other way counts as inactive or inconclusive; further: nearly all actives have a fitted effect of over 15% in size)
Procedure, shortened: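 Luminescence from One-Glo (30 min, room temperature) measured after PGC/ERR cells had 18 h at 37 C with pinned compound (23 nL in DMSO). Cells had been seeded at 2,000 per well and pre-incubated 6 h.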

[10] = qHTS assay to identify small molecule antagonists of the estrogen related receptor (ERR) signaling pathway from Tox21 library (AID 1224848; active means well fitted curve in the direction sought with a large enough effect in the repeat runs; an effect the other way counts as inactive or inconclusive; further: nearly all actives have a fitted effect of over 50% in size)
Procedure, shortened: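 Reading was by luminescence 30 min after ONE-Glo addition. Before that, ERR cells at 2,000 per well had rested 6 h at 37 C/5% CO2 and then received pin-tooled compounds in DMSO for 18 h at 37 C.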

Measured: Potency

Sequence of Thyrotropin receptor (Homo sapiens) (P16473 whole entry, looked up): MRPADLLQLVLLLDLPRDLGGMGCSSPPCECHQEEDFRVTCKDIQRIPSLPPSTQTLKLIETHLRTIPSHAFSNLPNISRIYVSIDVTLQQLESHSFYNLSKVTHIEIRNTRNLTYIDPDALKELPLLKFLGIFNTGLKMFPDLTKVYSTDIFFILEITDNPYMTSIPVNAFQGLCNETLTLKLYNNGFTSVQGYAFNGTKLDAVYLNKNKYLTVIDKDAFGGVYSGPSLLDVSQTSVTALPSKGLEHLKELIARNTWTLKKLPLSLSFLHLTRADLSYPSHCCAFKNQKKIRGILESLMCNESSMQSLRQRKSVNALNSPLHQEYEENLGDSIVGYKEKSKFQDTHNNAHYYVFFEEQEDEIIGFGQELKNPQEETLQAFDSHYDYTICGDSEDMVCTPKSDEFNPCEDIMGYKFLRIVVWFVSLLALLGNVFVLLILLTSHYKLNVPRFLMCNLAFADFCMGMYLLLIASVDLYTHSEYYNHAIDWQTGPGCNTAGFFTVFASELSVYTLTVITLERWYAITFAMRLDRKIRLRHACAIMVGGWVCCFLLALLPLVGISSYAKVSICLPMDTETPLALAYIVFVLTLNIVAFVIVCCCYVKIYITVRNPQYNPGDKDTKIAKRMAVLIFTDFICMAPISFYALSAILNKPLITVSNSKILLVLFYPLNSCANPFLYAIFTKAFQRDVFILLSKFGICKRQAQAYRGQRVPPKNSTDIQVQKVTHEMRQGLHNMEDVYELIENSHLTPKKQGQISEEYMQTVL
Sequence of Nuclear receptor subfamily 1 group I member 3 (Homo sapiens) (Q14994 whole entry, looked up): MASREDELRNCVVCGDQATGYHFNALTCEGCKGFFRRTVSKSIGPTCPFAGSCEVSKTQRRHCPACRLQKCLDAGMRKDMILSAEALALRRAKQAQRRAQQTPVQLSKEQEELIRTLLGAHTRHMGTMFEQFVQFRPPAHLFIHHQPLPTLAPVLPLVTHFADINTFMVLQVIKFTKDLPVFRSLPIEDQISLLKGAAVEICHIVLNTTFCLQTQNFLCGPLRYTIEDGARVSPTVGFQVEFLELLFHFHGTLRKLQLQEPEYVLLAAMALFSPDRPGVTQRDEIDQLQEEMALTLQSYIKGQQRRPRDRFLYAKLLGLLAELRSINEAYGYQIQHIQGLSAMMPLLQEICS

CCO[Si](CC)(OCC)OCC
inactive: [1] | [2] | [3] | [4] | [5] | [6]

CN(C)CCN(C)CCO
inactive: [1] | [2] | [3] | [4] | [5] | [6]

Cc1ccc(C(C)NC(=O)[C@@H](NC(=O)OC(C)C)C(C)C)cc1 (some centres not stated)
not listed: [8] | [9] | [10]
inactive: all other assays above

Nc1nnnn1-c1ccccc1
not listed: [8] | [9] | [10]
inactive: all other assays above

O=Cc1ccccc1Cl
not listed: [3]
inactive: all other assays above

COc1cc2c(cc1OC)C(=O)C(CC1CCN(Cc3ccccc3)CC1)C2 (configuration not stated)
not listed: [9]
inactive: all other assays above

COC(=O)c1cc(Cl)cc(Cl)c1
not listed: [8] | [9] | [10]
inactive: all other assays above

c1ccc2cnccc2c1
not listed: [3] | [8]
inactive: all other assays above

CN(C)CCCO[C@@H]1[C@H]2OC(C)(C)O[C@H]2O[C@@H]1C(O)CO (some centres not stated)
not listed: [3] | [6]
inactive: all other assays above

OC[C@@H](O)C(O)[C@@H](O)CO (some centres not stated)
not listed: [3]
inactive: all other assays above

Cn1nnc2c(C(N)=O)ncn2c1=O
not listed: [3] | [5]
inactive: all other assays above

O=C(O)CCCCCC(=O)O
not listed: [3]
inactive: all other assays above

CC(C)(C)NC[C@H](O)COc1cccc2c1CCCC2=O
not listed: [3] | [6]
inactive: all other assays above

C=CCOC(=O)CCCCCC
inactive: [1] | [2] | [3] | [4] | [5] | [6]
